Results published in ChEMBL document CHEMBL3988442, “University of Dundee, Small-Polar-MMV Screening Library” (2021).
For some assays here: Potency and affinity values are given separately.

Key:
Design in all cases: scale not given: direction of the effect not stated beside the values
[1] = target: Protein translocase subunit SecA (Escherichia coli (strain K12)) (UniProt P10408); test: Assay to Identify E. coli SecA ATPase Inhibitors; assay type: functional; settings: 30 µM
[2] = target: T1, Ubiquitin-activating enzyme e1, putative (Leishmania donovani (strain BPK282A1)) (UniProt E9BSI1); test: Leishmania donovani Ubiquitin Activating Enzyme (LdE1); assay type: functional; settings: 30 µM
T1 sequence (whole entry): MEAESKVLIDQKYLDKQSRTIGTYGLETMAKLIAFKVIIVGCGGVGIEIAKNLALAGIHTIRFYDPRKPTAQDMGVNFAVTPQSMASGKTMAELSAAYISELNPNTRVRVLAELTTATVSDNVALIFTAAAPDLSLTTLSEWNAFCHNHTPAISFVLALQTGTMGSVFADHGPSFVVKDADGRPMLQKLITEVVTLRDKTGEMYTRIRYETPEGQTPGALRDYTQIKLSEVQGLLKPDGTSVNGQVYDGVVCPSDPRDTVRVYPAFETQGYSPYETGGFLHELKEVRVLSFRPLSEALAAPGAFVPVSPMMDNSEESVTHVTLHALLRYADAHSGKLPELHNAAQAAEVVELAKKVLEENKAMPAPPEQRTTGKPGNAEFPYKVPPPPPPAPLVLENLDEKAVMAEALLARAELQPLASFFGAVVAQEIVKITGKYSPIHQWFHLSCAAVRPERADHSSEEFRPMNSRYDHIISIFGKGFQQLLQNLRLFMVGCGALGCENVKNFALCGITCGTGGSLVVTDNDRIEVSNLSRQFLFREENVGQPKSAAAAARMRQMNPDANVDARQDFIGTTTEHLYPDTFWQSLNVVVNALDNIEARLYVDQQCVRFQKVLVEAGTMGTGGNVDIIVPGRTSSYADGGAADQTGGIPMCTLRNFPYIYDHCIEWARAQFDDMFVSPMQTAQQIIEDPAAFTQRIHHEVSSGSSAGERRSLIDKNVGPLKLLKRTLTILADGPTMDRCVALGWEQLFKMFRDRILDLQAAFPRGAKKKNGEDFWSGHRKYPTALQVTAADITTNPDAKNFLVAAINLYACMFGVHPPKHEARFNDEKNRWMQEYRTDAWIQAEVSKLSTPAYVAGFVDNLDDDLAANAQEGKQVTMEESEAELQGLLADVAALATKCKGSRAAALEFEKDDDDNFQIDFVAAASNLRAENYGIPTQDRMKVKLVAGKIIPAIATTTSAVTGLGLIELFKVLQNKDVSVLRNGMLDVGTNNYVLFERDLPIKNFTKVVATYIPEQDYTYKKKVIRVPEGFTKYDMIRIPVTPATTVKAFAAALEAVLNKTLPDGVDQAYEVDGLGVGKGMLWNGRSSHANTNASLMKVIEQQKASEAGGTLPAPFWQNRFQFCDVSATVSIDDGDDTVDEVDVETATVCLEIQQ

[3] = target: AMP-activated protein kinase, AMPK (Homo sapiens) (UniProt P54646+O43741+P54619+Q9UGJ0+Q9Y478+Q13131+Q9UGI9); test: AMP-dependent Kinase enzyme assay. An in vitro enzyme assay that detects ADP turnover that is directly proportional to AMPK activity. This uses naive AMPK that is activated during the assay with MK-8722; assay type: functional; settings: 30 µM
[4] = target: Sialic acid-binding Ig-like lectin 9 (Homo sapiens) (UniProt Q9Y336); test: Hs-Siglec9 ALPHAscreen SOP 20170721; settings: 10 µM
Trypanosoma cruzi = test: Trypanosoma cruzi phosphomannomutase and mannose-1-phosphate guanylyltransferase assay; assay type: functional; settings: 10 µM
[5] = target: T2, Arginase-2, mitochondrial (Homo sapiens) (UniProt P78540); test: in vitro enzyme assay to detect the production of urea directly proportional to the activity of Arginase II; assay type: functional; settings: 33.3 µM; further: in the data most compounds retested in dose-response had high values
T2 sequence (whole entry): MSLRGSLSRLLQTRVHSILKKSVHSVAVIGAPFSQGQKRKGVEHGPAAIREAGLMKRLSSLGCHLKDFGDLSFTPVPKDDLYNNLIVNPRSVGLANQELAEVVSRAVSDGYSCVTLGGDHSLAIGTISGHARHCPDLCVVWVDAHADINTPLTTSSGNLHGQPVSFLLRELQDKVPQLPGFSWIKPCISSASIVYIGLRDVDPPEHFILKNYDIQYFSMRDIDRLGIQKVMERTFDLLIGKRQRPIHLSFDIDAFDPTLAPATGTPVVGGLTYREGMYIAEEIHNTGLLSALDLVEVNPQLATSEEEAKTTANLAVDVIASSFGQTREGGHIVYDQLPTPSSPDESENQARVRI

[6] = target: T3, Proteasome subunit beta (Trypanosoma cruzi) (UniProt O96673); test: Trypanosoma cruzi proteasome chymotrypsin-like activity (TcProtChymo) assay.; further: in the data most compounds retested in dose-response had high values; assay type: functional; settings: 9.37 µM
T3 sequence (whole entry): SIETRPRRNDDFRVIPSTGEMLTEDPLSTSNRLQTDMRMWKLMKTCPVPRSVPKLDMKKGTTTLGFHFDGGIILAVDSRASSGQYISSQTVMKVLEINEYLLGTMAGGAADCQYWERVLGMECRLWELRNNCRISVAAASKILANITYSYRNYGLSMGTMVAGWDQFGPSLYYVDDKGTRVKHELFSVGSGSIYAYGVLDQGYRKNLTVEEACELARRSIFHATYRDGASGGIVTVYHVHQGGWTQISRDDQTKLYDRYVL

Homo sapiens = species: Homo sapiens; test: To identify inhibition of the IFN signalling (Jak-Stat) pathway via expression of an eGFP reporter gene under the control of an IFN-stimulated response element (ISRE) containing MxA promoter.; assay type: functional; settings: 30 µM
[7] = target: T4, Tyrosyl-tRNA synthetase, putative (Trypanosoma cruzi (strain CL Brener)) (UniProt Q4DSP6); test: Trypanosoma cruzi tyrosyl tRNA synthetase (TcYRS) _High Tyrosine SOP; assay type: functional; settings: 30 µM; further: in the data most compounds retested in dose-response had high values
T4 sequence (whole entry): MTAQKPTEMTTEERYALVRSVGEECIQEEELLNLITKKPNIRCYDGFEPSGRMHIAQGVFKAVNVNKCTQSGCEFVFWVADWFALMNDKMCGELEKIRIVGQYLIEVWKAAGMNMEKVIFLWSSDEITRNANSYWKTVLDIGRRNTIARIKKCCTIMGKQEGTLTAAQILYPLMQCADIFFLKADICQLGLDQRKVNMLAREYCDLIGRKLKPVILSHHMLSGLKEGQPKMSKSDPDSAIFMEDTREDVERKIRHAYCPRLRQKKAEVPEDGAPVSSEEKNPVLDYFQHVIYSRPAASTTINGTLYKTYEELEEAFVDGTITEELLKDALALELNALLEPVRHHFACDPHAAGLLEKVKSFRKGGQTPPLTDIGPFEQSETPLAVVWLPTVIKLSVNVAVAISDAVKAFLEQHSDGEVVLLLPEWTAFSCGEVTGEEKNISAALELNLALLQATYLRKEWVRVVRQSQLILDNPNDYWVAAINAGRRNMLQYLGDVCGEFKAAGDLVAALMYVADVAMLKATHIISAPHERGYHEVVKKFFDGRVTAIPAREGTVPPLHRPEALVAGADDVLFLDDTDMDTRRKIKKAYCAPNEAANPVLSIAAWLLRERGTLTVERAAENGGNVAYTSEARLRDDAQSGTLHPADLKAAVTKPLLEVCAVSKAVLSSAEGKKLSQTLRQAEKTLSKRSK

[8] = target: T4, Tyrosyl-tRNA synthetase, putative (Trypanosoma cruzi (strain CL Brener)); test: Trypanosoma cruzi tyrosyl tRNA synthetase (TcYRS) SOP; assay type: functional; settings: 30 µM
[9] = target: Chromo domain-containing protein 1 (Saccharomyces cerevisiae (strain ATCC 204508 / S288c) (Baker's yeast)) (UniProt P32657); test: ScCHD-1 Enzyme Inhibition Assay; assay type: functional; settings: 30 µM; further: in the data most compounds retested in dose-response had high values
Chromo domain-containing protein 1 (Saccharomyces cerevisiae (strain ATCC 204508 / S288c) (Baker's yeast)), sequence (P32657 whole entry, the tested form may be a part): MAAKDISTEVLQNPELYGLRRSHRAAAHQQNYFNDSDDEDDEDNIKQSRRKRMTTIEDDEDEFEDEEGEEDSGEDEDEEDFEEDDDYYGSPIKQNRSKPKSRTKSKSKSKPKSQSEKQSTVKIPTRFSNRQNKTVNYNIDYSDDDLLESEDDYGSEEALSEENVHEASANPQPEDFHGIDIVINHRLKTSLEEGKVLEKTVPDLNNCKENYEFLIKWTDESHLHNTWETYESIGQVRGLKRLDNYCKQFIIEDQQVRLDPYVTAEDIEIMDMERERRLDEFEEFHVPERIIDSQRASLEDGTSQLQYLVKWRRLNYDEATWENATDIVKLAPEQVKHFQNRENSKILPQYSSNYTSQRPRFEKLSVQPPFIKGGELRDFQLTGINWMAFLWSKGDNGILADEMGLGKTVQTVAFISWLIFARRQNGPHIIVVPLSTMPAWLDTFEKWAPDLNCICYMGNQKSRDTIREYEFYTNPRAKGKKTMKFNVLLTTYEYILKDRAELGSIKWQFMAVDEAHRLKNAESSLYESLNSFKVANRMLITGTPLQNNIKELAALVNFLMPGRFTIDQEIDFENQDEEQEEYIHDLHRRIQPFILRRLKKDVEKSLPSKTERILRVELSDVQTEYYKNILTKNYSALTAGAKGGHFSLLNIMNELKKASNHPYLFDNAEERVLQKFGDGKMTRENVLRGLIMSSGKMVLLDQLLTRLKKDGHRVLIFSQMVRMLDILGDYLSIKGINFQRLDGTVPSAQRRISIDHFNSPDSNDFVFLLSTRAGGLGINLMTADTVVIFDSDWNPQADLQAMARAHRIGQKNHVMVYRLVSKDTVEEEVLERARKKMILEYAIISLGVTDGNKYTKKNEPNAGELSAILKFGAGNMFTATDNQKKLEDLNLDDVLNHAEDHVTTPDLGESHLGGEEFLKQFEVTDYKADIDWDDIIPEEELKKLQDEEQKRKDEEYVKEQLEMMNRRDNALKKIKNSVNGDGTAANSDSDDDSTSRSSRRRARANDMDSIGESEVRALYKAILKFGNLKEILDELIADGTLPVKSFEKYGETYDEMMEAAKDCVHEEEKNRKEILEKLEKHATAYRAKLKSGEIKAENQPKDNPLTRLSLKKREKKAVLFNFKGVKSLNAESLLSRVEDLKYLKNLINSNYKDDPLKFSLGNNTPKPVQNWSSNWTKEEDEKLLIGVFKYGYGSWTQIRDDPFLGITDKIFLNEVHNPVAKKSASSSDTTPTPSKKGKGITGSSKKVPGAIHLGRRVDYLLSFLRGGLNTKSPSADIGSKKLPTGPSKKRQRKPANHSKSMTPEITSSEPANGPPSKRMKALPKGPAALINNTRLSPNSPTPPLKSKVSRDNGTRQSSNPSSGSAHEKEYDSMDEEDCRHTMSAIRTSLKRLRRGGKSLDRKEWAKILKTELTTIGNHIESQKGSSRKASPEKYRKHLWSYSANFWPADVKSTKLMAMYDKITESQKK

Sialic acid-binding Ig-like lectin 9 (Homo sapiens), sequence (Q9Y336 whole entry): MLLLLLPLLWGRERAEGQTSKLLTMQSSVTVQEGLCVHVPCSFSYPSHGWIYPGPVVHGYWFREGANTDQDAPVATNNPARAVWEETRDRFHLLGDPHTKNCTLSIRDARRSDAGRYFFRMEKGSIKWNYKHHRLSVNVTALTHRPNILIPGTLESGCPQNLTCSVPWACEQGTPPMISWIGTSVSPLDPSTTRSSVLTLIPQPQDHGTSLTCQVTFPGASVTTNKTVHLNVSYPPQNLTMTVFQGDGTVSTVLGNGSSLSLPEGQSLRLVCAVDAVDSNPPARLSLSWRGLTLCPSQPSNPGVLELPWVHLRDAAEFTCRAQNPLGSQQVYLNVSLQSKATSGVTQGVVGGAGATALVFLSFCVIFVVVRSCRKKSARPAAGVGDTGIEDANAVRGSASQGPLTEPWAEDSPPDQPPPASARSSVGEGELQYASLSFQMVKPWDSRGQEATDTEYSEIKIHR
Protein translocase subunit SecA (Escherichia coli (strain K12)), sequence (P10408 whole entry): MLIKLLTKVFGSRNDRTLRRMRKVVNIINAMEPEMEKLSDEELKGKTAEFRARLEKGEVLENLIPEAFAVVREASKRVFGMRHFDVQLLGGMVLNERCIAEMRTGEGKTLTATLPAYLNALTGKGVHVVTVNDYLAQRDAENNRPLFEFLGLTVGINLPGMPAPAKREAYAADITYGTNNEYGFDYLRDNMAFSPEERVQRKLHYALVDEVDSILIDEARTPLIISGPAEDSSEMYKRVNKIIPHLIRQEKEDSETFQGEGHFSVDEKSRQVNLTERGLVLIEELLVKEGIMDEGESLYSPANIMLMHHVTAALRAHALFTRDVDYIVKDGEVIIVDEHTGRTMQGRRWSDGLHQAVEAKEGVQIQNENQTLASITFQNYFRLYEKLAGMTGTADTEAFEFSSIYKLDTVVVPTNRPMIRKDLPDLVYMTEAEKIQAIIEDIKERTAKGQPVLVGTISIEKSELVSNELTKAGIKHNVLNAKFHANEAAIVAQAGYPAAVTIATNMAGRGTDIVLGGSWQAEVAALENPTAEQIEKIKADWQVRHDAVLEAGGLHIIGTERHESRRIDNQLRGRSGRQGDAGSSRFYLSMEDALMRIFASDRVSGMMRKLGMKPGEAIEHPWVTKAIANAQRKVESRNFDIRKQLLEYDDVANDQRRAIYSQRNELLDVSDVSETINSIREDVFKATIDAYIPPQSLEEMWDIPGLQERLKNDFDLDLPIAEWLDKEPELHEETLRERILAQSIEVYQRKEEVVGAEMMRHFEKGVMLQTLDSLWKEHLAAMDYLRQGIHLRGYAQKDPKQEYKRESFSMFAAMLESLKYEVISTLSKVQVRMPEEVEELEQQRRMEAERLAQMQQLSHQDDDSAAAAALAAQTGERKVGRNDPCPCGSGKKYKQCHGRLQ

| SMILES | Percent Effect [1] [%] | Percent Effect [2] [%] | Percent Effect [3] [%] | Percent Effect [4] [%] | Percent Effect (Trypanosoma cruzi) [%] | Percent Effect [5] [%] | Percent Effect [6] [%] | Percent Effect (Homo sapiens) [%] | Percent Effect [7] [%] | Percent Effect [8] [%] | Percent Effect [9] [%] |
| --- | --- | --- | --- | --- | --- | --- | --- | --- | --- | --- | --- |
| Cc1nn(C)c(Cl)c1C1CCCN1C(=O)c1cc[nH]n1 (stereo unspecified) | -1.54 | 2.7 | -1.34 | 13.1 | 2.74 | -2 | 8.83 | -3.1 | 2.46 | 11.1 | -9.56 |
| O=C(NCCCO)C1CC(=O)N(c2n[nH]c3cccc(F)c23)C1 (stereo unspecified) | 0.204 | 17.3 | -5.17 | -2.48 | 1.57 | -12.2 | 10.5 | 2.36 | 5.29 | 15.4 | -14.8 |
| Cc1nc(CCCNC(=O)C2CC(=O)N(C(C)(C)C)C2)sc1C (stereo unspecified) | -3.07 | 5.48 | -0.283 | 4.12 | -3.57 | -2 | 7.79 | 12.9 | 5.21 | 13.6 | -5.51 |
| COc1ccc(F)cc1C(C)NC(=O)Nc1nnc(C)s1 (stereo unspecified) | -1.41 | 10.8 | -8.69 | 27.9 | 4.99 | 13.7 | 9.7 | 17.2 | 5.38 | 16.1 | 3.4 |
| COCC(=O)NCCn1ccc2c(OC)cccc21 | -0.301 | 17.3 | 0.941 | 6.9 | 0.393 | -3.7 | 10.5 | 19.7 | 6.35 | 15.4 | -8 |
| CN(C)C(=O)N1CCN(Cc2cnn(C)c2)CC2(CNC(=O)C2)C1 (stereo unspecified) | -2.48 | 0 | 2.36 | 11.3 | -3.03 | -2.87 | 17 | 3.58 | 4.32 | 2.56 | 3.46 |
| NC(=O)C(CNC(=O)Cc1ccc(F)cc1)Cc1ccc(F)cc1 (stereo unspecified) | -4.48 | 2.63 | -46.9 | -3.44 | -4.19 | 0 | 11.4 | 19.6 | 0 | 0 | -3.68 |
| CS(=O)(=O)N1CC[C@H]2[C@H](C[C@@H](Cn3cncn3)N2CC2CC2)C1 | -6.68 | 10.4 | 9.89 | 7.05 | -1.87 | -4.14 | 7.16 | -4 | 3.23 | 6.17 | -0.097 |
| COCC(=O)NCc1cc(=O)n2c(n1)CN(Cc1ccsc1)CCC2 | -5.93 | 8.11 | 3.64 | -0.625 | -2.83 | 6.05 | 17.9 | -15.7 | 2.16 | 5.13 | 2.68 |
| CC(CNC(=O)Nc1ccc(N(C)C)nc1)Cn1cccn1 (stereo unspecified) | -4.28 | 4.17 | -13.8 | -3.22 | -3.21 | 3.09 | 13.7 | -15.8 | -3.16 | 2.56 | -3.32 |
| CC(C)C(Sc1nnnn1-c1ccccc1)C(=O)NCc1cccnc1 (stereo unspecified) | -3.59 | 7.79 | 1.33 | -5.13 | -8.05 | -1.42 | 13 | 17 | 4.85 | 9.76 | -8.86 |
| CNC(=O)c1cc2c(nc1NCC1CC1)CCN(S(=O)(=O)C1CC1)CC2 | -0.616 | 18.2 | 3.29 | -14.9 | -2.86 | 8.39 | 9.75 | 33.1 | -1.06 | 11.5 | -8.62 |
| CCS(=O)(=O)c1ccccc1N1CCC(NC(=O)c2ccc[nH]2)CC1 | -4.07 | 8.11 | 1.8 | 7.6 | 6.78 | -7.95 | 2.15 | 13 | 8.91 | 18.3 | -1.36 |
| COC(=O)C(NC(=O)C(C)C)c1cc(F)ccc1F (stereo unspecified) | -3.03 | 10.4 | 3.19 | 15.7 | -2.43 | 7.12 | 3.38 | 22.8 | 2.91 | 9.76 | -4.93 |
| O=C(CN1CCCC1Cn1cccn1)NC1CCOCC1 (stereo unspecified) | -0.811 | 0 | -3.32 | -1.02 | 0.772 | -2.38 | 13.6 | -13.8 | 1.59 | -12.2 | -2.17 |
| CC(NC(=O)CCC(=O)c1cccs1)c1nnc2n1CCCCC2 (stereo unspecified) | -1.87 | -2.7 | -8.57 | -0.426 | -3.06 | 5.73 | -5.39 | 10 | 3.96 | 13.4 | 2.68 |
